# An excerpt weighted towards active compounds, which were near 7.5% of everything screened.
# VP16 counter: inhibits Gal4-VP16 luciferase reporter, ROR gamma counter-screen; AID 2546; 3.5% of 310,000 active; Drosophila S2 Gal4-VP16 UAS-luciferase, luminescence, 20 h; Potency, µM (doses to about 53.6 µM), for inactives: top-dose activity, negative = inhibition, usual class: inhibitors;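 note: Gal4-VP16 expression switched on by copper sulfate through the metallothionein promoter; potency is the fitted concentration of half-maximal effect; nearly all actives have a fitted effect of over 50% in size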
# TSHR antag: blocks TSH signaling through the human TSH receptor | AID 504810 | 0.2% of 330,000 active | TSHR-expressing cells, TSH-stimulated cAMP HTRF, 2 h; active compounds read low | P16473 | activity change, negative = inhibition, % at 11.5 µM;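 active = activity change below a set negative limit, meaning inhibition stronger than a set level, cut at about -70% in these data; inconclusive = activity change between two set negative limits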
# Target sequence (P16473 whole entry, looked up): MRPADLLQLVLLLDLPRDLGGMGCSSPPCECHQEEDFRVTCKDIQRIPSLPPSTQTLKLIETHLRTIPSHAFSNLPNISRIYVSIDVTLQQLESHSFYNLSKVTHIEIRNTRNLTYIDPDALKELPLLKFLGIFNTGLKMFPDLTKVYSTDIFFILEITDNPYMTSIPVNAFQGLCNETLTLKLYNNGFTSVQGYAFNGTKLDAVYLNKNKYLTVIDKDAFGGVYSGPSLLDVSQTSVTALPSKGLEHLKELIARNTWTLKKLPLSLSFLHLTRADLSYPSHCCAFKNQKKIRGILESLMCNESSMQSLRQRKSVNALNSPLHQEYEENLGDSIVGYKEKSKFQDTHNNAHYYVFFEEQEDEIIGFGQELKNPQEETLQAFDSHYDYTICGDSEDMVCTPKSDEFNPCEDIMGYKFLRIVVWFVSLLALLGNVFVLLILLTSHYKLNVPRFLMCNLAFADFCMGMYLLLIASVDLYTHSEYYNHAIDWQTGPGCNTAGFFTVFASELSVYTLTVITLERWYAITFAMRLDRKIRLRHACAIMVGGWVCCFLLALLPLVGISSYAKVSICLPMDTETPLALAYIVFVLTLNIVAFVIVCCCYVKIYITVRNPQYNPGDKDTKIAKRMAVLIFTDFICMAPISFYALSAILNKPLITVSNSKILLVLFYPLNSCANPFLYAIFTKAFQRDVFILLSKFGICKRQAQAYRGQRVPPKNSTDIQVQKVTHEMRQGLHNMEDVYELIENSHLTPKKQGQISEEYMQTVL
#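 Antagonism was scored as loss of TSH-driven cAMP in TSHR cells, stimulated with 4nM TSH (EC80) for 2 hours at 37 deg C and detected by homogeneous HTRF competition immunoassay.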
# ELG1 DNA repair: blocks ELG1-dependent DNA repair in HEK293T cells; HEK293T ELG1-luciferase reporter, luminescence, 16 h; DNA damage induced by 5-fluorouridine; Potency, µM (top dose mostly 46.1 µM), inactives show at the highest dose activity change, negative = inhibition, usual class: inhibitors; 2.3% of 330,000 active; AID 504467; note: potency is the fitted concentration of half-maximal effect; nearly all actives have a fitted effect of over 55% in size
#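 5-Fluorouridine DNA damage + compound/DMSO, 2,000 cells/well, 16 h, 37 °C/5% CO2. ONE-Glo, 30 min RT, luminescence. Readout = decrease in reporter signal.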
# B2AR arrestin: agonists driving beta-arrestin recruitment to human beta2-adrenergic receptor | 0.02% of 330,000 active | beta-arrestin recruitment to beta2AR, cell-based reporter | P07550 | AID 492947 | Potency, µM (doses to about 46.1 µM), without a hit: at the top dose activation, hits mostly activators;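 note: potency is the fitted concentration of half-maximal effect; 0% = DMSO controls and full agonism = EC100 isoproterenol or metaproterenol; nearly all actives have a fitted effect of over 65% in size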
# RORgamma inh: blocks mouse ROR gamma transcriptional activity; 5.4% of 310,000 active; Drosophila S2 Gal4-RORgamma UAS-luciferase reporter, 20 h; P51450; AID 2551; Potency, µM (series often up to 53.6 µM), inactives show top-dose activity change, negative = inhibition, hits mostly inhibitors; note: potency is the fitted concentration of half-maximal effect; nearly all actives have a fitted effect of over 60% in size
#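 Luciferase reporter read in Schneider cells carrying Gal4-RORγ (mouse) and UAS-Photinus luciferase; cells given compound 1 h before 700 uM copper sulfate induction, then incubated 20 h at ambient temperature.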
# * = called active by the depositor; ? = inconclusive; / = no result shown; [ ] = remark or other dose. Unless noted, calls come from the whole dose curve; as a rule, active = well fitted curve in the direction sought with a large enough effect; inconclusive = small, poorly fitted or top-dose-only effect, or another doubt; inactive = no such curve, though single readings can be large; an effect the other way counts as inactive or inconclusive. Unless noted, % is set by controls: 0 for no effect and ±100 for the full control effect.
SMILES,VP16 counter,TSHR antag,ELG1 DNA repair,B2AR arrestin,RORgamma inh
CC(C)CC(=O)NC(=S)Nc1nc(-c2cccc3ccccc23)cs1,13µM*,17,-2%,0%,3.2µM*
O=C(COC(=O)CNC(=O)c1ccccc1)NCCCc1ccccc1,/,-14,13%,-1%,/
Cc1ccc(/C=N/NC(=O)CSc2nnc(-c3ccc(Cl)cc3)n2-c2ccccc2)o1,0%,1,?,-1%,21%
C/C(=N\NC(=S)NC(C)C)c1ccc(-n2ccnc2)cc1,6.3µM*,-7,8%,0%,5.6µM*
S=c1[nH]nc(-c2ccco2)n1/N=C/C=C/c1ccccc1,?,-5,1%,-1%,2.5µM*
S=C(N/N=C/c1ccc2ncccc2c1)Nc1ccccc1,?,-4,?,0%,1.3µM*
COc1ccc(CC(=O)N(Cc2ccccc2)c2cccc(C)c2)cc1OC,15%,4,6%,0%,-19%
COc1ccc(N(CC(=O)NC2CCCCCC2)S(=O)(=O)c2ccc(C)cc2)cc1OC,-2%,-9,2%,3%,-6%
CC(C)CNC(=S)N(CCCN(C)C)Cc1cc2cc3c(cc2[nH]c1=O)OCCO3,-6%,-3,-24%,1%,-1%
CCc1ccc(NC(=O)CCCN2C(=S)NC(C)(C)CC2C)cc1 (centres undefined),?,8,17%,0%,4.5µM*
Cc1cccc(CSc2nc3nc(C)cc(C)n3n2)c1,6%,-1,?,0%,?
CCOc1cc2[nH]c(=S)n(C3CC3)c(=O)c2cc1OCC,16µM*,0,?,-1%,4.5µM*
COc1ccccc1NC(=O)C1=C(C)NC(SCC(=O)c2ccc(C)cc2)=C(C#N)C1c1ccco1 (centres undefined),3%,3,16µM*,0%,-29%
O=C(C1CC(=O)N(C2CCCC2)C1)N1CCN(c2cccc(Cl)c2)CC1 (centres undefined),-6%,-2,9%,-1%,21%
CCN(C/C=C/C#CC(C)(C)C)Cc1cccc(OCc2cc(-c3ccsc3)cs2)c1,6%,/,/,/,2%
Cc1ccc(S(=O)(=O)N2CCC(C(=O)OC(C)C(=O)NC3CCCCC3C)CC2)cc1 (centres undefined),/,-3,8%,0%,/
Cc1cccc(-n2cc(CN(C)Cc3nccn3C)c(-c3cccc(F)c3)n2)c1,?,-2,?,0%,5.6µM*
O=C(NC1CCCC1)C1CCN(C(=O)c2cc(Cl)ccc2Cl)CC1,6%,4,-1%,0%,1%
COC(=O)CSC1=NS(=O)(=O)c2ccccc21,/,-1,11%,-1%,-24%[0.365 µM]
C#CCCCO/N=C1/C[C@@H](O)[C@@H](O)[C@@H]2[C@H]3C(=O)N(c4ccc(F)cc4F)C(=O)[C@@H]3CC[C@H]12,-4%[10 µM],/,/,/,-1%[10 µM]
Cc1ccc(NC(=O)Cn2nnc(C(=O)NCCc3ccccc3)c2N)c(C)c1,-9%,-107*,?,1%,-21%
O=C(NCc1ccc(F)cc1)c1ccncc1,-3%,-121*,8%,0%,-31%
Cn1c(=O)n(C/C=C/c2ccccc2)c(=O)c2c1nc1n2CCCN1c1ccc(F)cc1,-13%,-8,23µM*,0%,0%
O=C1C(=O)c2ccc(-c3ccccc3)cc2-c2ccccc21,3.5µM*,-5,9.2µM*,0%,3.2µM*
O=C(NC(=S)Nc1ccc(Oc2ccccc2)cc1)c1ccc(Cl)cc1,?,-38,-29%,0%,8.9µM*
SMILES,VP16 counter,TSHR antag,ELG1 DNA repair,B2AR arrestin,RORgamma inh
O=C(/C=C/c1cccs1)N1CCc2ccccc21,?,-10,?,-1%,8.9µM*
Cc1noc(C)c1C(=O)N1CCC2(CCCN(C(=O)NC(C)C)C2)CC1,5%,/,/,/,14%
COc1cccc(CNC(=O)c2cc3c(C)nc4ccccc4c3o2)c1,?,-25,?,-1%,32%
COCCN(C(=O)CCl)C(C(=O)NC1CCCCC1)c1ccccc1C (centres undefined),?,-2,21µM*,-1%,?
CO[C@H]1COC(=O)[C@@H](CCSC)NC(=O)C/C=C\[C@@H](C)COC(=O)[C@@H](OCc2ccccc2)/C=C\[C@@H]1C,-7%[10 µM],/,/,/,-10%[10 µM]
O=[N+]([O-])c1ccc(OCn2cncn2)cc1,/,7,17%,0%,/
CCc1ccc(-c2cn(C3CCCCC3)c(=S)[nH]2)cc1,?,8,?,0%,0.71µM*
COc1cc2nc(CN3CCN(S(=O)(=O)c4cc(C)ccc4C)CC3)[nH]c(=O)c2cc1OC,/,0,15µM*,0%,/
COc1cccc(/C=N/NC(=O)C(=O)NCc2cccnc2)c1OC,1%,-6,0%,0%,8%
COC(=O)c1cccc(NC(=O)c2onc3c2CCCC3)c1,?,4,?,0%,7.1µM*
CCCCCCn1c(CN2CCN(C(=O)c3ccco3)CC2)nc2c1c(=O)n(C)c(=O)n2C,4%,11,13µM*,0%,?
O=C(Nc1ccccn1)c1nc(-c2ccccc2)n(-c2ccccc2)n1,-11%,?,?,0%,?
COc1ccc(C2(c3ccc(O)cc3O)CC(c3ccccc3Cl)NC(=S)N2)cc1 (centres undefined),-13%,-6,3%,0%,1%
CCN(CC(=O)NC(C)C)Cc1nc2c(Br)cc(Br)cc2c(=O)[nH]1,7.1µM*,7,-12%,0%,2.2µM*
c1ccc(C(c2ccccc2)N2CCC3(CCNCC3)CC2)cc1,-14%,/,/,/,?
CC(=O)/C(=N\Nc1ccccc1Cl)Sc1cccc2cccnc12,4.5µM*,15,7%,-1%,2.8µM*
O=C(Cn1ncc2c([nH]c3ccccc32)c1=O)N1CCOCC1,-12%,-16,4%,0%,7%
Cc1ccc(C)c(S(=O)(=O)N2CCN(c3nc(-c4cccnc4)nc4ccccc34)CC2)c1,/,-41,18µM*,-1%,/
C=CCN(CC=C)S(=O)(=O)c1ccc(NC(=S)NC(=O)Cc2ccc(OC)cc2)cc1,?,-25,?,0%,7.1µM*
OCCN1CC(O)C(O)C(O)C1CO (centres undefined),-9%,/,/,/,16%
CC(C)C[C@@H](NC(=O)[C@H](Cc1ccccc1)NC(=O)c1cnccn1)B(O)O,?,/,/,/,0.0079µM*
Cc1[nH]cnc1C(=O)N/N=C/c1ccc([N+](=O)[O-])s1,?,-3,?,0%,-30%
Cc1ccc(N2CC(C(=O)N/N=C/c3c(F)cccc3Cl)CC2=O)cc1 (centres undefined),-3%,14,9.2µM*,0%,-2%
O=C(CSc1nc(-c2ccccc2)ns1)NCC1CCCO1 (centres undefined),?,6,?,0%,19%
Cn1cc(C(=O)c2ccc(Cl)cc2Cl)cc1C(=O)N/N=C(\N)COc1ccccc1,1.6µM*,-6,-28%,0%,0.71µM*
S=c1[nH]nc(-c2ccccc2)n1/N=C/c1cccs1,-1%[0.365 µM],-5,15%,0%,4µM*
